Cruzain noTriton = qHTS Assay for Promiscuous and Specific Inhibitors of Cruzain (without detergent). purified cruzain, Z-FR-AMC fluorescence, no detergent. Potency, µM, without a hit: max response, negative = inhibition, most hits filed as inhibitors. 200,000 tested, 2.3% active;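 note: plate controls were enzyme without inhibitor for no effect and buffer without enzyme for full effect; nearly all actives have a fitted effect of over 40% in size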
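Detergent-free condition (0.00005% Triton X-100) in acetate buffer pH 5.5 with DTT. 1.5 nM enzyme and compound were pre-mixed 15 min, then 2 uM Z-FR-AMC substrate added; reaction progress from fluorescence change between first and third reads (60 s).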
Cruzain Triton = qHTS Assay for Promiscuous and Specific Inhibitors of Cruzain (with detergent); Cruzipain (Trypanosoma cruzi), P25779; purified cruzain, Z-FR-AMC fluorescence, 0.01% Triton; Potency, µM, without a hit: max response, negative = inhibition, actives largely listed as inhibitors; 200,000 tested, 0.43% active;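 note: plate controls were neutral wells for no effect and buffer without enzyme for full effect; nearly all actives have a fitted effect of over 40% in size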
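Compounds were screened in titration against cruzain (1.5 nM) with 0.01% Triton X-100 to counter colloidal aggregation. Activity was the AMC fluorescence increase over 60 s after adding 2 uM Z-FR-AMC at pH 5.5.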
Papain inh = qHTS Assay for Inhibitors of Papain: Counterscreen for Cruzain Assay | purified papain, Z-FR-AMC fluorescence cleavage | Potency, µM, without a hit: max response, negative = inhibition, actives largely listed as inhibitors | shares compounds with Cruzain Triton | AID 2161, 2009 | 410 tested, 41% active;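 note: 0% = no-compound wells and -100% = no-enzyme wells; nearly all actives have a fitted effect of over 35% in size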
Target sequence (P00784 whole entry, looked up): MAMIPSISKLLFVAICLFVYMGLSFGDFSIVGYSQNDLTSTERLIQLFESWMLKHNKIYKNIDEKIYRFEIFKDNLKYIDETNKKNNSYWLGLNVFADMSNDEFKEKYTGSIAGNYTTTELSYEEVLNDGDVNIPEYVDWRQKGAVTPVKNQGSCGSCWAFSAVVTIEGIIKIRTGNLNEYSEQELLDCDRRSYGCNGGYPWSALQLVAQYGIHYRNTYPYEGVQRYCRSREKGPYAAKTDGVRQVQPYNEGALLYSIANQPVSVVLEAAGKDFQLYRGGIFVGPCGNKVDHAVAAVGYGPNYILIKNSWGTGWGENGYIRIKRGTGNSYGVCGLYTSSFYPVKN
Active calls of the source: *; ? = inconclusive; · = no result given. A selection: hits, their analogues and other compounds. The true share with any hit is near 2.5%. Calls come from the whole dose curve; as a rule, active = well fitted curve in the direction sought with a large enough effect; inconclusive = small, poorly fitted or top-dose-only effect, or another doubt; inactive = no such curve, though single readings can be large; an effect the other way counts as inactive or inconclusive. Potency is the fitted concentration of half-maximal effect.

SMILES	Cruzain noTriton	Cruzain Triton	Papain inh
N#C/C(=C\c1cccs1)C(=O)NCc1ccccc1	-7%	-6%	·
O=c1cc(-c2ccccc2)c2ccc(O)c(CN3CCCCC3)c2o1	?	-15%	·
Cc1ccc(NC(=O)c2cccc(NC(=O)/C=C/c3ccco3)c2)cc1C	-10%	-9%	·
Cc1ccc(-n2cnc3cc(C(=O)NCc4ccc(F)cc4)ccc32)c(C)c1	10%	1%	·
Cc1c(C)n(C)c2ccc(C(=O)NCCc3ccc(Cl)cc3)cc12	?	-6%	·
O=[N+]([O-])c1cc2c(c(CSc3nnc(Nc4ccccc4)s3)c1)OCOC2	?	-1%	·
Cc1cc(C)cc(OCCSc2nc(-c3cccs3)nc3cc(=O)[nH]n23)c1	6%	0%	·
CCC(C(=O)NC1CCCCC1)n1c(SCc2ccccc2F)nc2ccncc21 (stereo unspecified)	?	13µM*	28µM*
CN(C)c1ccc(-c2nc(N3CCNCC3)c3ccccc3n2)cc1	-8%	-2%	·
Cc1ccc2[nH]c(=O)c(CN(Cc3ccccc3)Cc3nnnn3Cc3ccccc3)cc2c1	·	·	-8%
COc1ccccc1C(=O)NCc1nnnn1-c1ccc(C)c(C)c1	1%	4%	·
COc1ccc(C(C(=O)NC2CCCCC2)N(C(=O)c2sc(C)nc2C)c2ccc(OC)cc2)cc1 (stereo unspecified)	?	3%	·
CCc1ccc2[nH]c(=O)c(CN(Cc3ccccc3)Cc3nnnn3Cc3ccccc3)cc2c1	·	·	-11%
CCc1cccc(CC)c1N(COC)C(=O)Cn1c(C)nc2ccccc21	14%	-4%	·
Cc1cc(Cl)ccc1NC(=O)C1CCN(c2nnc(-n3c(C)ccc3C)s2)CC1	19%	-5%	·
COc1ccc(-c2nn(-c3ccccc3)cc2/C=N/NC(=O)c2ccc3c(c2)OCO3)cc1	?	-4%	·
O=c1cc(-c2ccccc2)n2c(SCc3cccc([N+](=O)[O-])c3)nnc2[nH]1	16%	0%	·
COc1ccc(-c2nc(-c3ccccc3)c(-c3cc([N+](=O)[O-])ccc3C)[nH]2)cc1O	7%	-4%	·
S=C(Nc1ccc(OCc2ccccc2)cc1)Nc1cccc(Cl)c1Cl	?	-5%	·
CCN(CC)S(=O)(=O)c1ccc(NC(=O)c2nn(C)c3c2CSc2ccccc2-3)cc1	4%	-4%	·
Cc1nn(C)c2c1c(C(F)(F)F)cc(=O)n2C(C)C(=O)NCCc1ccc(Cl)cc1 (stereo unspecified)	-2%	0%	·
C=C(CC1([C@@H](NP(=O)(c2ccccc2)c2ccccc2)[C@H]2C[C@@H]2CCN(C(=O)OCC)S(=O)(=O)c2ccc(C)cc2)CC1)c1ccccc1	-28%	-3%	·
CCOC(=O)C(C(=O)OCC)N(C#N)c1nc(OC)nc(N(C)C)n1	10µM*	3.5µM*	28µM*
CCNc1nc(SCc2ccccc2)nc(N2CCOCC2)n1	2%	-10%	·
CCC(C)[C@@H](NC(=O)OC(C)(C)C)c1nnc(S(=O)(=O)Cc2cccc(C)c2)o1 (stereo partly specified)	7.9µM*	3.2µM*	13µM*
SMILES	Cruzain noTriton	Cruzain Triton	Papain inh
O=C(Nc1ccccc1)c1ccc(-n2nncc2-c2ccccc2)cc1	·	·	2%
COc1ccc(OCCCn2c(CCNC(=O)C3CCCCC3)nc3ccccc32)cc1	·	·	-9%
CCC(C)(C)NC(=O)C(c1cccn1C)N(C(=O)Cn1nnc2ccccc21)c1ccccc1OC (stereo unspecified)	?	2%	·
Cc1cccc2cc(CN(Cc3ccccc3)Cc3nnnn3Cc3ccccc3)c(=O)[nH]c12	·	·	-7%
CCC(C)(C)C(=O)O[C@@H]1C[C@@H](C)C=C2C=C[C@H](C)[C@H](CC[C@@H]3C[C@@H](O)CC(=O)O3)[C@H]21	?	-3%	·
COc1ccc(-c2cnnn2-c2ccc(NC(=O)/C=C/c3ccc(OC)c(OC)c3)cc2)cc1	13µM*	3.5µM*	-14%
CC(C)CSc1nnc2c(n1)[nH]c1ccccc12	-26%	-1%	·
N=C(N)SCCc1ccncc1	3%	-1%	·
CN1C2CC(OC(=O)C(CO)c3ccccc3)C[C@@H]1[C@H]1OC21 (stereo partly specified)	9%	-1%	·
COc1cccc(CN2C(=O)c3ccccc3Sc3ccc(C(=O)NCCc4ccc(Cl)cc4)cc32)c1	20µM*	-3%	8%
CCOC(=O)C1=C(C)N=c2s/c(=C\c3cccn3C)c(=O)n2C1c1cccc(OC)c1OC (stereo unspecified)	?	-9%	·
Cn1nc(-c2cccnc2)nc2c(=O)n(C)c(=O)nc1-2	·	·	3%
COc1cc(/C=C2/C(=N)N3C=CSC3=NC2=O)ccc1OCCCOc1ccccc1C	-5%	-5%	·
Cc1cccc(OCCn2c(CCNC(=O)C3CCCCC3)nc3ccccc32)c1	·	·	-1%
CC(=O)c1ccc(N2CCN(S(=O)(=O)c3cc(-c4onc(C)c4C)ccc3C)CC2)cc1	-8%	0%	·
CC1CCCCN1S(=O)(=O)c1ccc(C(=O)Nc2ccccc2-c2nc3ccccc3[nH]2)cc1 (stereo unspecified)	?	-5%	·
COc1ccc(-c2coc3cc(OC(C)=O)cc(OC(C)=O)c3c2=O)cc1	-4%	0%	·
CC(C)[C@@H](CC(=O)N[C@@H]1CCCC[C@H]1C(=O)N[C@H](CC(=O)N[C@@H](CCC(=O)O)CC(=O)O)Cc1c[nH]c2ccccc12)NC(=O)C[C@H](Cc1ccccc1)NC(=O)[C@@H]1CCCC[C@H]1N	?	-3%	·
CCN(CCO)Cc1csc2ccc(Br)cc12	-1%	0%	·
FC(F)(F)c1cccc(-c2noc(-c3cc(-c4ccccc4)c(C(F)(F)F)s3)n2)c1	0%	0%	·

Screens from PubChem BioAssay.
